# Results filed as inconclusive are left out. Active and inactive are the calls of the source. Unless noted, the call rests on the fitted dose curve; in most records, active means well fitted curve in the direction sought with a large enough effect; inconclusive means small, poorly fitted or top-dose-only effect, or another doubt; inactive means no such curve, though single readings can be large; an effect the other way counts as inactive or inconclusive.
# How the values were obtained:
# [1] = target: Cytochrome P450 2C9 (Homo sapiens) (UniProt P11712); test: Cytochrome P450 family 2 subfamily C member 9 (CYP2C9) small molecule antagonists: luciferase biochemical (cell-free) qHTS assay (AID 1645842; active means well fitted curve in the direction sought with a large enough effect in the repeat runs; an effect the other way counts as inactive or inconclusive; further: nearly all actives have a fitted effect of over 55% in size; further: potency means the concentration at half of the fitted maximal effect)
# Cytochrome P450 2C9 (Homo sapiens), sequence (P11712 whole entry, looked up): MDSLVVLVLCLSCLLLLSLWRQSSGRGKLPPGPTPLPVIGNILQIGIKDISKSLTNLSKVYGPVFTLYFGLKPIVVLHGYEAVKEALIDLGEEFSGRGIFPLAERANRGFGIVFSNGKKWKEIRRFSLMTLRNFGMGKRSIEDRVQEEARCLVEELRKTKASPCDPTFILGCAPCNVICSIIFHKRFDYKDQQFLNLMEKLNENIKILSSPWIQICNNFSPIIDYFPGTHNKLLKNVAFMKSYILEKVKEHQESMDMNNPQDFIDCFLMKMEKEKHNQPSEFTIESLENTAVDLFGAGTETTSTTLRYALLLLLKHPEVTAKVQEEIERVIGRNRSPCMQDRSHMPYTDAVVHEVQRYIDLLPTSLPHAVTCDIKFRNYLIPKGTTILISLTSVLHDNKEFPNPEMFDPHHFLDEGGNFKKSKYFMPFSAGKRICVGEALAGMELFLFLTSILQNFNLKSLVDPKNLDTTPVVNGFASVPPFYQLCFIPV
# How it was run: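 Luminescence, after 20 min with luciferin detection reagent, reflected CYP2C9 turnover during a 1 h NADPH-driven reaction at 37C. Enzyme-substrate mix contained 0.4% bovine serum albumin and was preincubated with compound 10 min at room temperature.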
# [2] = qHTS drug screen for cell cycle checkpoint inhibitors in PARPi-resistant BRCA-mutant ovarian cancer cell lines. (AID 1963452; calls by dose curve; further: potency means the concentration at half of the fitted maximal effect); conditions: PEO1/OlaR viability, CellTiter-Glo luminescence, 96 h; for Z-AUC: stronger effect = lower value
# How it was run: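 PEO1, PEO4 and PEO1/OlaR ovarian cancer cells, 600 per well, exposed 96 h at 37C to a dilution series. Viability read by CellTiter-Glo luminescence, normalized to DMSO and empty wells; activity summarized as Z-AUC.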
# HaCat = test: Cytotoxic Profiling of Annotated Libraries Using Quantitative High-Throughput Screening (AID 1296008); conditions: Five cell lines viability, CellTiter-Glo ATP luminescence, 48-72 h; max response: stronger effect = lower value; further: nearly all actives have a fitted effect of over 60% in size; further: potency means the concentration at half of the fitted maximal effect; on max response: on the % scale 0 is the no-effect control and ±100 the full control effect
# How it was run: (§1)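 Cytotoxicity was measured as CellTiter-Glo ATP luminescence, read after 10 min at room temperature. Compound treatment of the cells lasted 48 or 72 hr at 37 degrees Celsius in a qHTS format.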
# CAOV3 = test: Primary qHTS to identify gynecologic anti-cancer compounds using libraries of approved drugs and bioactive compounds (AID 1345084); conditions: Gynecologic cancer cell panel viability, ATPlite luminescence, 48 h; series mostly up to 57.5 µM; further: nearly all actives have a fitted effect of over 55% in size; further: potency means the concentration at half of the fitted maximal effect
# How it was run: (§2)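 In this quantitative HTS, cell killing is estimated from loss of ATP-dependent luciferase light. Cells see five compound concentrations over a 48 h exposure.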
# SKOV3 = test: as above; conditions: Gynecologic cancer cell panel viability, ATPlite luminescence, 48 h; series mostly up to 57.5 µM
# How it was run: as §2
# [3] = qHTS assay to identify inhibitors of the type 1 interferon - major histocompatibility complex class I in skeletal muscle: Counter screen cell viability and HiBit confirmation (AID 1347412); conditions: iHSKM muscle cells + IFN-b, HiBiT or CellTiter-Glo, 24 h; further: nearly all actives have a fitted effect of over 60% in size; further: potency means the concentration at half of the fitted maximal effect; on activity change, negative = inhibition: on the % scale 0 is the no-effect control and ±100 the full control effect
# How it was run: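 Human myoblast knock-in line, 4.0 ng/ml IFN-beta stimulation, 24 h compound treatment. Endpoints: HiBiT lytic luminescence (HLA-B level) and CellTiter Glo (ATP). Dosing 12 concentrations, 3-fold steps, 46 uM highest final.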
# [4] = tested on: Zika virus NS2B-NS3 protease (unlinked complex); test: Primary screen GU Rhodamine qHTS for Zika virus inhibitors: Unlinked NS2B-NS3 protease assay (AID 1347159); further: nearly all actives have a fitted effect of over 60% in size; further: potency means the concentration at half of the fitted maximal effect; on activity change, negative = inhibition: on the % scale 0 is the no-effect control and ±100 the full control effect
# How it was run: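 Percent inhibition derives from the 15-min fluorescence change (ex 480, em 540 nm), normalized to no-enzyme and no-inhibitor wells. Reactions contained 25 nM NS2B-NS3 complex and 1.5 microM substrate in 10 mM Tris-HCl pH 8.0.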
# [5] = target: Cytochrome P450 2D6 (Homo sapiens) (UniProt P10635); test: Cytochrome P450 family 2 subfamily D member 6 (CYP2D6) small molecule antagonists: luciferase biochemical (cell-free) qHTS assay (AID 1645840; active means well fitted curve in the direction sought with a large enough effect in the repeat runs; an effect the other way counts as inactive or inconclusive; further: nearly all actives have a fitted effect of over 55% in size; further: potency means the concentration at half of the fitted maximal effect; on activity change, negative = inhibition: on the % scale 0 is the no-effect control and ±100 the full control effect)
# Cytochrome P450 2D6 (Homo sapiens), sequence (P10635 whole entry, looked up): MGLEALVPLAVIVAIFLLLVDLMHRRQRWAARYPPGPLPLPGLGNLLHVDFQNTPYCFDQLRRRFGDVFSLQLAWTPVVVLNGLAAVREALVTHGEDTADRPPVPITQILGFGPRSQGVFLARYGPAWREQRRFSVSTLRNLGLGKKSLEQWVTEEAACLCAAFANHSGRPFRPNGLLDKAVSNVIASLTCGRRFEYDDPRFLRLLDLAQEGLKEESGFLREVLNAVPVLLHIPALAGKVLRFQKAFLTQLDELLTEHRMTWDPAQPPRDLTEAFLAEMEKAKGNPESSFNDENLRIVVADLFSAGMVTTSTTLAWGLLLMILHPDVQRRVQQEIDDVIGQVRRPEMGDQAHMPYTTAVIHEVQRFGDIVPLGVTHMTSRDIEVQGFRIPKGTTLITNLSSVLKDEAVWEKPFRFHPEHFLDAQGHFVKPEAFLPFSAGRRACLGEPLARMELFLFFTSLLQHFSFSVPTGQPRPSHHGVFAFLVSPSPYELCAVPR
# How it was run: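 P450-Glo luminescent screen: recombinant CYP2D6 enzyme–proluciferin substrate mix preincubated with compound 10 min at room temperature, then NADPH regeneration added for 1 h at room temperature. Detection reagent added for 20 min; luciferin light read as relative luminescence units.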
# CRL-7250 = normal cell line; test: Cytotoxic Profiling of Annotated Libraries Using Quantitative High-Throughput Screening (AID 1296008); conditions: Five cell lines viability, CellTiter-Glo ATP luminescence, 48-72 h; max response: stronger effect = lower value; further: nearly all actives have a fitted effect of over 60% in size; further: potency means the concentration at half of the fitted maximal effect
# How it was run: as §1
# [6] = target: Catechol O-methyltransferase (Homo sapiens) (UniProt P21964); test: Confirmatory Screen for Target Class Profiling of Small Molecule Inhibitors of Methyltransferases (AID 1745852; calls by dose curve; further: potency means the concentration at half of the fitted maximal effect); conditions: MTase-Glo luminescence, SAH detection, recombinant enzyme; measured here: COMT max response; stronger effect = lower value
# Catechol O-methyltransferase (Homo sapiens), sequence (P21964 whole entry, looked up): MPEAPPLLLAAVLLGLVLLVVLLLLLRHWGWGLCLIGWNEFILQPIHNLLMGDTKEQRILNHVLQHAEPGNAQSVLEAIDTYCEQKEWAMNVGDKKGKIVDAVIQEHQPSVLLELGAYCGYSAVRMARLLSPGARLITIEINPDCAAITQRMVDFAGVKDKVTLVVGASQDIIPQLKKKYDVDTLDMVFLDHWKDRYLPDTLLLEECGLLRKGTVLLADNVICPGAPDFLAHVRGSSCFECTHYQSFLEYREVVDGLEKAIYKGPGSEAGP
# [7] = target: Guanidinoacetate N-methyltransferase (Homo sapiens) (UniProt Q14353); test: as above; conditions: activity change, negative = inhibition: at 57.3 µM (top of the series) unless noted
# [8] = target: Nicotinamide N-methyltransferase (Homo sapiens) (UniProt P40261); test: as above; conditions: MTase-Glo luminescence, SAH detection, recombinant enzyme; measured here: NNMT max response; stronger effect = lower value
# Nicotinamide N-methyltransferase (Homo sapiens), sequence (P40261 whole entry, looked up): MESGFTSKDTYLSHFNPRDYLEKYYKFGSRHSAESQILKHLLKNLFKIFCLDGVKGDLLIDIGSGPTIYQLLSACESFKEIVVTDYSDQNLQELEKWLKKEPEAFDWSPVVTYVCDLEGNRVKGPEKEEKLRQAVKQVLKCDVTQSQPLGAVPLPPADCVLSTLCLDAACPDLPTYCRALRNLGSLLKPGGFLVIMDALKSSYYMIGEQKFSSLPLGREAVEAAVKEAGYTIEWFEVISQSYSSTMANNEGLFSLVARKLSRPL
# [9] = target: Phenylethanolamine N-methyltransferase (Homo sapiens) (UniProt P11086); test: as above; conditions: MTase-Glo luminescence, SAH detection, recombinant enzyme; measured here: PNMT max response; stronger effect = lower value
# Phenylethanolamine N-methyltransferase (Homo sapiens), sequence (P11086 whole entry, looked up): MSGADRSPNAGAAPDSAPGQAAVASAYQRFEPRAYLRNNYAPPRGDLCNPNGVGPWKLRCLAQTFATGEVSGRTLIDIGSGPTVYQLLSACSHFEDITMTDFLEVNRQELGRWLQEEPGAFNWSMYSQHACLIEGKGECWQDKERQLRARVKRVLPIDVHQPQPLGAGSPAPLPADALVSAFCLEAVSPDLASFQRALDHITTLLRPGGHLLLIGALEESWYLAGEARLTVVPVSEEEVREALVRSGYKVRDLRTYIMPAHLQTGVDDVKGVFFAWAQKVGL
# NIH3T3 = test: Cytotoxic Profiling of Annotated Libraries Using Quantitative High-Throughput Screening (AID 1296008); conditions: Five cell lines viability, CellTiter-Glo ATP luminescence, 48-72 h; max response: stronger effect = lower value; further: nearly all actives have a fitted effect of over 60% in size; further: potency means the concentration at half of the fitted maximal effect
# How it was run: as §1
# [10] = qHTS to identify inhibitors of the type 1 interferon - major histocompatibility complex class I in skeletal muscle: primary screen against the NCATS Mechanism Interrogation Plate v5.0 (MIPE) Libary (AID 1347411);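 further: plate controls were vehicle for no effect and reference inhibitor for full effect; nearly all actives have a fitted effect of over 65% in size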
# How it was run: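 Immortalized human myoblasts (C25cl48) with HiBit knocked into endogenous HLA-B*08:01 were stimulated with 4 ng/ml IFN-beta and given compounds in 11-point 1:3 titration from 46 uM. After 24 h at 37 C, lytic HiBiT luminescence was read.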
# [11] = P-glycoprotein substrates identified in KB-8-5-11 adenocarcinoma cell line, qHTS therapeutic library screen (AID 1346987); further: potency means the concentration at half of the fitted maximal effect; nearly all actives have a fitted effect of over 65% in size
# How it was run: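 KB-8-5-11, a colchicine-selected P-gp-overexpressing KB-3-1 subline, was grown without colchicine for the assay. Cells were seeded at 500 cells/well, dosed in concentration-response and incubated 72 h at 37 degree C, 5% CO2. Viability was read by CellTiter-Glo luminescence.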
# [12] = Confirmatory screen NINDS Rhodamine qHTS for Zika virus inhibitors (AID 1347161)
# How it was run: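 Aprotinin served as in-plate control. Conditions: 25 nM linked NS2B-NS3, pH 8.0 Tris buffer, titrated compounds, 15 min preincubation and 15 min reaction with 1.5 microM Rhod110 substrate at room temperature.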
# [13] = Tertiary RLuc qRT-PCR qHTS assay for Zika virus inhibitors (AID 1347169); further: potency means the concentration at half of the fitted maximal effect; nearly all actives have a fitted effect of over 55% in size
# How it was run: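 Inhibition of ZIKV-RLuc replication in Vero cells, read as Renilla luminescence 1-1.5 hrs after live-cell substrate addition, following 48-72 hrs infection at MOI 1-2 in presence of compound.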
# [14] = measured here: PEO1 parental Z-AUC
smiles,measurement,setting,value
COc1cc2ncnc(Oc3cccc(NC(=O)Nc4cc(C(C)(C)C(F)(F)F)on4)c3)c2cc1OC,Potency,[1],12 µM (active)
same,Z-AUC,[2],0.198 (inactive)
same,Z-AUC,[2]; [14],0.387
same,Z-AUC,[2]; measured here: PEO4 Z-AUC,0.555
same,Potency,HaCat,5.17 µM (active)
same,Potency,CAOV3,inactive
same,Potency,SKOV3,inactive
same,Potency,[3]; HiBiT,24.9 µM (active)
same,"activity change, negative = inhibition","[3]; Viability, at 45.9 µM (top of the series)",-21.3% (inactive)
CNC(=O)c1cccc2cc(Oc3ccnc4cc(OCC5(N)CC5)c(OC)cc34)ccc12,Potency,[4],inactive
same,Potency,[5],inactive
same,Potency,[1],7.56 µM (active)
same,Z-AUC,[2],0.323 (inactive)
same,Z-AUC,[2]; [14],0.465
same,Z-AUC,[2]; measured here: PEO4 Z-AUC,0.47
same,Potency,CRL-7250,4.61 µM (active)
same,outcome,HaCat,inactive
COc1cc2ncnc(Nc3ccc(Oc4ccccc4)cc3)c2cc1OC,Potency,[4],inactive
same,Potency,[5],19 µM (active)
same,Potency,[1],16.9 µM (active)
same,Potency,HaCat,7.31 µM (active)
same,Potency,CAOV3,31.6 µM (active)
same,Potency,SKOV3,28.2 µM (active)
CNc1ccc([N+](=O)[O-])cc1-n1cnc(-c2ccc(C(F)(F)F)cc2)c1,Potency,[4],inactive
same,Potency,[5],0.756 µM (active)
same,Potency,[1],3.01 µM (active)
same,max response,HaCat,-13.4% (inactive)
same,Potency,CAOV3,inactive
same,Potency,SKOV3,inactive
COc1ccc2c(c1)C[C@H](C(=O)Nc1ccc(-c3cn[nH]c3)cc1OCCN(C)C)CO2,Potency,[4],inactive
same,Potency,[5],9.52 µM (active)
same,Potency,[1],4.25 µM (active)
same,activity,[6],-2.58%
same,"activity change, negative = inhibition",[7],-2.48% [at 9.47 µM]
same,activity,[8],-0.41%
same,activity,[9],0.522%
same,outcome,HaCat,inactive
same,Potency,CAOV3,inactive
same,Potency,SKOV3,inactive
C[C@@H]1COCCN1c1cc(C2(S(C)(=N)=O)CC2)nc(-c2ccnc3[nH]ccc23)n1 (stereo not given in full),Potency,[2],2.75 µM (active)
same,Z-AUC,[2]; [14],-1.94
same,Z-AUC,[2]; measured here: PEO4 Z-AUC,-1.89
same,Potency,HaCat,16.6 µM (active)
same,Potency,NIH3T3,4.17 µM (active)
Cn1cc(-c2cnc3ccc4ccc(CS(=O)(=O)NCc5ccccn5)cc4c(=O)c3c2)cn1,Potency,[4],inactive
same,Potency,[10],inactive
same,Potency,[5],12 µM (active)
same,Potency,[1],inactive
same,activity,[6],-3.92%
same,Potency,[7],inactive
same,activity,[8],-3.63%
same,activity,[9],-3.14%
same,max response,CRL-7250,-6.66% (inactive)
same,max response,HaCat,-3.23% (inactive)
COc1cc([C@@H](CC(=O)O)c2ccc(C)c(CN3C[C@@H](C)Oc4ccccc4S3(=O)=O)c2)cc2nnn(C)c12,Potency,[10],inactive
same,Z-AUC,[2],1.24 (inactive)
same,Z-AUC,[2]; [14],0.171
same,Z-AUC,[2]; measured here: PEO4 Z-AUC,-0.282
same,max response,HaCat,-8.19% (inactive)
same,max response,NIH3T3,3.5% (inactive)
COc1ccc(C(=O)N(CCC(C)C)Cc2nc(C)c(C)n2Cc2ccccc2C)c(OC)c1,Potency,[4],inactive
same,Potency,[5],0.952 µM (active)
same,Potency,[1],21.3 µM (active)
same,activity,[6],-8.43%
same,"activity change, negative = inhibition",[7],-6.57%
same,activity,[8],-68.8%
same,activity,[9],-7.99%
same,max response,CRL-7250,-0.877% (inactive)
same,Potency,SKOV3,inactive
CC1(C)CC23[C@@H]4CC(=O)[C@@H]2COC(=O)[C@@H]3CC[C@H]41,max response,HaCat,-1.08% (inactive)
same,Potency,CAOV3,inactive
O=S(=O)(c1cccc2ccccc12)n1ccc2ccc(N3CCN4CCCC4C3)cc21 (stereo not given),Potency,[11],20.6 µM (active)
same,Potency,[5],2.68 µM (active)
same,Potency,[1],12 µM (active)
same,max response,HaCat,4.67% (inactive)
same,Potency,CAOV3,inactive
same,Potency,SKOV3,inactive
COc1cc(O)ccc1OCCNCC(O)COc1cccc2[nH]c3ccccc3c12 (stereo not given),Potency,[4],inactive
same,max response,CRL-7250,-16.8% (inactive)
same,outcome,HaCat,inactive
N#CCC(C1CCCC1)n1cc(-c2ncnc3[nH]ccc23)cn1 (stereo not given),Potency,[4],inactive
same,Potency,[5],inactive
same,Potency,[1],15.1 µM (active)
same,outcome,HaCat,inactive
same,Potency,CAOV3,inactive
same,Potency,SKOV3,inactive
CC(C)CCC[C@@H](C)[C@H]1CC[C@H]2[C@@H]3CC=C4C[C@@H](OC(=O)NCCN(C)C)CC[C@]4(C)[C@H]3CC[C@]12C,outcome,CRL-7250,inactive
same,max response,HaCat,-22.1% (inactive)
same,Potency,SKOV3,22.4 µM (active)
CC1CCN(C(c2ccc(F)cc2)c2ccc(C(C)C(=O)O)cc2-c2ccc(C(F)(F)F)cc2)CC1 (stereo not given),Potency,[4],1.58 µM (active)
same,Potency,[12],3.12 µM (active)
same,Potency,[13],6.58 µM (active)
same,Potency,[1],9.52 µM (active)
same,activity,[6],4.19%
same,"activity change, negative = inhibition",[7],0%
same,activity,[8],-58.6%
same,activity,[9],4.79%
same,max response,CRL-7250,-3.89% (inactive)
same,max response,HaCat,1.13% (inactive)
same,Potency,CAOV3,inactive
same,Potency,SKOV3,inactive
C[C@@H](c1nc(-c2ccc(C#N)cc2)cs1)[C@](O)(Cn1cncn1)c1cc(F)ccc1F,Potency,[4],inactive
same,Potency,[1],6.01 µM (active)
same,max response,CRL-7250,-34.3% (inactive)
same,outcome,HaCat,inactive
N#Cc1c[nH]c2c(C(=O)N3CCN(CCc4ccc(F)cc4)CC3)cccc12,Potency,[5],15.1 µM (active)
same,Potency,[1],13.5 µM (active)
same,max response,HaCat,-7.89% (inactive)
same,Potency,CAOV3,inactive
O=C(NCc1ccc(Oc2ccccc2)cc1)c1nc(-c2cc(Br)c(O)c(Br)c2)no1,Potency,[4],2.82 µM (active)
same,Potency,[12],2.21 µM (active)
same,Potency,[13],8.29 µM (active)
same,Potency,[1],0.849 µM (active)
same,activity,[6],-16.2%
same,Potency,[7],42.9 µM (active)
same,activity,[8],-75.3%
same,activity,[9],-0.151%
same,outcome,HaCat,inactive
same,Potency,CAOV3,inactive
same,Potency,SKOV3,inactive

# Source: PubChem BioAssay (NCATS)
